Assay outcomes: PubChem BioAssay, National Center for Advancing Translational Sciences (NCATS)
Pf growth 96h – inhibits malaria parasite growth, 96 h; P. falciparum luciferase reporter growth, 96 h; Potency, µM (highest dose often 28.7 µM), actives largely listed as inhibitors; hit rate 6.9% among 320,000; AID 504834; active = well fitted inhibition curve with a large enough effect; inconclusive = small, poorly fitted or top-dose-only effect, or another doubt; inactive = no such curve, though single readings can be large or run the other way
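Parasite growth measured via integrated firefly luciferase reporter in P. falciparum. Infected erythrocytes at 2% hematocrit, 0.05% parasitemia final were treated 96 hours at 37 C under 5% CO2, and luminescence was read.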
Shiga toxin inh – inhibitors of Shiga toxin in Vero cells; Vero cells, Shiga toxin protein synthesis inhibition reporter; inhibition, % at 38.7 µM; hit rate 9.2% among 290,000; AID 2315; in the data active = inhibition mostly above about 28%, no sharp cut-off; inactive = mostly below about 43%
SARS PLpro yeast – inhibitors of SARS-CoV papain-like protease in yeast; Potency, µM (doses to about 32.9 µM), actives largely listed as activators; S. cerevisiae expressing SARS-CoV PLpro, growth rescue; hit rate 0.19% among 330,000; note: nearly all actives have a fitted effect of over 55% in size
CHX counter – affects cycloheximide protein synthesis inhibition readout, counter-screen; cell reporter, cycloheximide protein synthesis inhibition counterscreen; max response, %; hit rate 12% among 300,000; AID 2314; in the data active = max response mostly above about 13%, no sharp cut-off; inactive = mostly below about 14%; note: read at 38.3 µM for the half of the compounds with a filed dose
Pf growth 48h – P. falciparum growth inhibition at 48 hours (one generation); Potency, µM (series often up to 28.7 µM), hits mostly inhibitors; hit rate 5.9% among 310,000; P. falciparum luciferase growth in erythrocytes, 48 h; active = well fitted inhibition curve with a large enough effect; inconclusive = small, poorly fitted or top-dose-only effect, or another doubt; inactive = no such curve, though single readings can be large or run the other way
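In quantitative HTS format, infected erythrocytes bearing luciferase-reporter parasites were treated for a single generation at 37 C. Luminescence after adding detection reagent served as the growth measure.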
NS1 function inh – inhibitors of influenza NS1 protein function; Potency, µM (highest dose often 46.1 µM); hit rate 0.4% among 270,000; note: actives are rising curves; nearly all actives have a fitted effect of over 50% in size
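OD600 was taken as the measure of yeast growth restored by compound in an NS1-expressing S. cerevisiae strain. Cells had been washed out of glucose medium and diluted 1:100 into galactose -URA medium, pH 6.0.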
Large screens that a line does not name were inactive. The list is not random: actives were taken first. Their share in the collection is about 21%. Unless noted, calls come from the whole dose curve.

COc1ccc(NS(=O)(=O)c2cccc(C(=O)NNC(=O)c3cccn3C)c2)cc1	none
O=C(C1CCCCC1)N1CCN=C1SCc1cccc([N+](=O)[O-])c1	Pf growth 96h inconclusive (no result: NS1 function inh)
COc1ccc(/C=C/c2nc(S(=O)(=O)c3ccccc3)c(NCCCN(C)C)o2)cc1OC	Pf growth 96h inconclusive, Pf growth 48h 12µM
CC(C)(C)OC(=O)N1CC[C@H]1COc1cnc[c]([Sn]([CH3])([CH3])[CH3])c1	none (no result: Pf growth 96h, SARS PLpro yeast, Pf growth 48h, NS1 function inh)
COc1ccc(NC(=O)C2CCN(S(=O)(=O)c3ccc4c(c3)NC(=O)CO4)CC2)cc1	Pf growth 48h inconclusive
NC(=O)CSC1=Nc2ccccc2C2=NC(CC(=O)NCc3cccs3)C(=O)N12 (stereo not given)	none
COc1ccc(C[C@H]2CN3C(=NC[C@@H]3Cc3ccc(O)cc3)N2C[C@H](C)NC(=O)CCC2CCCCC2)cc1	Pf growth 96h 0.928µM, Pf growth 48h 2.08µM
CCOC(=O)C1CCN(C(=O)c2ccccc2NC(=O)C2=C(C)OCCS2)CC1	Pf growth 96h inconclusive, Pf growth 48h 10µM
CN(C)/C=N/c1c(C#N)cnn1-c1ccc(F)c(Cl)c1	none (no result: Pf growth 96h, SARS PLpro yeast, Pf growth 48h, NS1 function inh)
CCCn1c(NC(=O)c2ccc(F)cc2)nc2ccccc21	none (no result: NS1 function inh)
CCN1CCN(C(=O)C2CCN(S(=O)(=O)c3ccc(Br)cc3)CC2)CC1	Pf growth 96h inconclusive
COc1ccc(NC(=O)COC(=O)CC2CCCCC2)cc1	none (no result: Shiga toxin inh, CHX counter, NS1 function inh)
Clc1ccc(-c2csc(N/N=C/c3cccnc3)n2)c(Cl)c1	Pf growth 96h 4.7µM, Pf growth 48h 10µM
CC1Sc2ccc(S(=O)(=O)N3CCC(C(=O)N4CCN(C)CC4)CC3)cc2NC1=O (stereo not given)	Pf growth 96h inconclusive, Pf growth 48h inconclusive
C=C(C)COc1ccc(C2NC(=O)c3ccccc3O2)cc1OCC (stereo not given)	none
COCCNC(=O)CN(C(=O)CCC(=O)Nc1ccccn1)c1ccccc1OC	Pf growth 96h inconclusive, Pf growth 48h inconclusive
COc1cc([N+](=O)[O-])ccc1NC(=O)CC1SC(=Nc2ccc(F)cc2)N(CCC2=CCCCC2)C1=O (stereo not given)	Pf growth 96h 1.85µM, Pf growth 48h inconclusive, NS1 function inh inconclusive
COC(=O)CS(=O)(=O)c1ccsc1C(=O)Nc1ccc(F)c(F)c1	Pf growth 96h inconclusive (no result: NS1 function inh)
S=C(Nc1ccccc1)Nc1ccc(Cl)cn1	CHX counter 24.7
CSc1nc2c(c(=O)n1Cc1ccccc1)SC(C)C2 (stereo not given)	Pf growth 48h 12µM
Cc1ccc(C(C(=O)NC(C)(C)C)N(Cc2ccco2)C(=O)Cn2nnc(-c3cccs3)n2)cc1 (stereo not given)	Pf growth 48h 9.3µM
COc1cc(CC(NC(C)=O)C(=O)NC2CCN(C(=O)Nc3ccc(C)cc3)CC2)cc(OC)c1 (stereo not given)	none
COc1cccc(NC(=S)NC(=O)/C=C/c2ccco2)c1	Shiga toxin inh 58, CHX counter 31
Cc1cc(C)nc(SCC(=O)c2ccc3c(c2)OCCO3)n1	Pf growth 96h inconclusive, CHX counter 26
Oc1ccc(N=C/C=C/c2ccc(Br)cc2)cc1-c1nc2ccccc2s1	Shiga toxin inh 40, CHX counter 36
CCOCCCn1c(SCC(=O)NCc2ccco2)nc2c(sc3ccccc32)c1=O	Pf growth 96h inconclusive, CHX counter 32 (no result: Pf growth 48h)
COc1ccc(C(=O)OCC(=O)N2CCCC2=O)c(OC)c1	Shiga toxin inh 75, CHX counter 33
S=C(Nc1ccccc1)Nc1ccccc1-n1cccc1	Pf growth 96h inconclusive, CHX counter 22, Pf growth 48h inconclusive
CCOC(=O)Cc1c(C)c2c(O)cc(O)cc2oc1=O	Pf growth 96h inconclusive
Cc1noc(NS(=O)(=O)c2ccc(NC(=O)C(C)(C)C)cc2)c1C	Pf growth 96h inconclusive
Cc1c(CC(=O)NCCCC(=O)O)c(=O)oc2cc3oc4c(c3cc12)CCCC4	none
O=C(NCC(c1cccs1)N1CCOCC1)c1ccccc1NS(=O)(=O)c1cccc([N+](=O)[O-])c1 (stereo not given)	Pf growth 96h inconclusive, Pf growth 48h inconclusive
CCOC(=O)C1CCCN(C2=NC(=O)/C(=C/c3ccc(O)c(OCC)c3)S2)C1 (stereo not given)	Pf growth 48h inconclusive
CC(C)Oc1ccc(/C(O)=C2/C(=O)C(=O)N(CCN(C)C)C2c2cccs2)cc1 (stereo not given)	Pf growth 96h inconclusive, Shiga toxin inh 74, CHX counter 18
O=C(c1cccs1)N1CCN(c2ccc(Cl)cc2)CC1	CHX counter 22
Cc1ccc(-n2nc(C)c3c2OC(N)=C(C#N)C3c2ccccc2F)cc1 (stereo not given)	Pf growth 96h inconclusive, Pf growth 48h inconclusive
CC(=O)N1C(=O)CC(C)N(C(C)=O)c2ccc([N+](=O)[O-])cc21 (stereo not given)	none
CC(=O)/C(=N\Nc1ccccc1)Sc1nnc(-c2ccccc2)n1-c1ccccc1	Pf growth 96h inconclusive
COc1cc(OC)cc(C(=O)NNC(=O)c2ccc(S(=O)(=O)N(C)c3ccccc3OC)cc2)c1	Pf growth 96h 0.083µM
Cc1ccc(C(C)C)c(OCCNCc2ccccc2)c1	none
O=c1c2cc(F)ccc2sn1-c1ccccc1	Pf growth 96h 5.22µM, Pf growth 48h 4.15µM (no result: Shiga toxin inh, CHX counter, NS1 function inh)
COc1cc2nc(CN3CCN(S(=O)(=O)c4c(F)cccc4F)CC3)[nH]c(=O)c2cc1OC	Pf growth 96h inconclusive, Pf growth 48h 10µM (no result: Shiga toxin inh, CHX counter, NS1 function inh)
CC(=O)c1cccc(NC(=O)N2CCCC2C(=O)NCc2ccc(F)cc2)c1 (stereo not given)	Pf growth 96h 10µM
CC(Cc1ccco1)NC(=O)c1cccc(S(=O)(=O)N(C)C)c1 (stereo not given)	Shiga toxin inh 66.8, CHX counter 30.3
O=C(NCCc1cccs1)C1CC(c2ccccc2F)=NO1 (stereo not given)	none
O=C(CCSCCc1ccccn1)Nc1ccc(Cl)cn1	none (no result: Pf growth 96h)
Cc1ccccc1OCC(=O)Nc1nnc(-c2ccncc2)s1	Pf growth 96h 14.7µM
Cc1ccc(-c2csc3nc(SCC(=O)N(C)C)n(Cc4ccccc4)c(=O)c23)cc1	Pf growth 96h inconclusive, Pf growth 48h 13µM, NS1 function inh inconclusive
C=CCn1c(-c2ccc(S(=O)(=O)N3CCOCC3)cc2)csc1=Nc1ccccc1	Pf growth 96h 12µM, Pf growth 48h inconclusive
CC1(C)Cc2c(cnn2-c2ccc(F)cc2)C(NC(=O)CCCN2CCCCC2=O)C1 (stereo not given)	Pf growth 96h 13µM
O=C(O)COc1ccc(/C=N/NC(=O)c2cccc3ccccc23)cc1	Pf growth 48h inconclusive
Cc1onc(-c2ccc(Cl)cc2Cl)c1-c1csc(N/N=C/c2ccccc2Cl)n1	Pf growth 96h inconclusive, Pf growth 48h 6.6µM
CCOC(=O)/C(=C/c1c2ccccc2cc2ccccc12)NC(=O)c1ccccc1	Pf growth 96h inconclusive, Pf growth 48h inconclusive
CC1(C)CC(=O)C2=C(C1)Nc1ccccc1NC2c1ccccc1F (stereo not given)	Pf growth 48h inconclusive
COc1ccc(NC(=O)c2cccc([N+](=O)[O-])c2)cc1	Shiga toxin inh 76, CHX counter 59 (no result: NS1 function inh)
C(=C\c1ccccn1)/c1ccccn1	Shiga toxin inh 105, CHX counter 64
O=C(CSc1ncccn1)Nc1cccc2ccccc12	CHX counter 22
CCOC(=O)N1CCN(C(=O)C2CCCN(S(=O)(=O)c3ccc(C)cc3)C2)CC1 (stereo not given)	Pf growth 96h inconclusive (no result: Pf growth 48h)
O=C(Cc1c[nH]c2ccccc12)NCc1ccc(Cl)cc1Cl	Shiga toxin inh 44.6
CN1C(=O)/C(=C\c2ccc(N(C)C)cc2)OC1=S	CHX counter 12
CC(NC(=O)COC(=O)CCc1ccccc1)c1ccccc1 (stereo not given)	none
